Screening results (PubChem)
Most compounds without a hit are left out; they make up all but 5.4% or so of the library.
HSF1 activator: increases HSF-1 driven luciferase reporter signal; NIH3T3-HGL HSF-1 luciferase reporter, MG132, 8 h; 100% = twice DMSO control signal; activation, % at 9 µM; hit rate 1.7% among 300,000;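 active = mean replicate activation of at least 50% with a set share of replicates each reaching 50%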;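 also: 0% = median of the neutral control wells and 100% = twice that signal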
AHR act: activates the human aryl hydrocarbon receptor | P35869 | AHR-responsive luciferase reporter cells, luminescence | activation, % at 5 µM | hit rate 2.5% among 320,000 | AID 2796; in the data active = activation above about 47%;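 also: 0% = vehicle wells and 100% = reference agonist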
Target sequence (P35869 whole entry, looked up): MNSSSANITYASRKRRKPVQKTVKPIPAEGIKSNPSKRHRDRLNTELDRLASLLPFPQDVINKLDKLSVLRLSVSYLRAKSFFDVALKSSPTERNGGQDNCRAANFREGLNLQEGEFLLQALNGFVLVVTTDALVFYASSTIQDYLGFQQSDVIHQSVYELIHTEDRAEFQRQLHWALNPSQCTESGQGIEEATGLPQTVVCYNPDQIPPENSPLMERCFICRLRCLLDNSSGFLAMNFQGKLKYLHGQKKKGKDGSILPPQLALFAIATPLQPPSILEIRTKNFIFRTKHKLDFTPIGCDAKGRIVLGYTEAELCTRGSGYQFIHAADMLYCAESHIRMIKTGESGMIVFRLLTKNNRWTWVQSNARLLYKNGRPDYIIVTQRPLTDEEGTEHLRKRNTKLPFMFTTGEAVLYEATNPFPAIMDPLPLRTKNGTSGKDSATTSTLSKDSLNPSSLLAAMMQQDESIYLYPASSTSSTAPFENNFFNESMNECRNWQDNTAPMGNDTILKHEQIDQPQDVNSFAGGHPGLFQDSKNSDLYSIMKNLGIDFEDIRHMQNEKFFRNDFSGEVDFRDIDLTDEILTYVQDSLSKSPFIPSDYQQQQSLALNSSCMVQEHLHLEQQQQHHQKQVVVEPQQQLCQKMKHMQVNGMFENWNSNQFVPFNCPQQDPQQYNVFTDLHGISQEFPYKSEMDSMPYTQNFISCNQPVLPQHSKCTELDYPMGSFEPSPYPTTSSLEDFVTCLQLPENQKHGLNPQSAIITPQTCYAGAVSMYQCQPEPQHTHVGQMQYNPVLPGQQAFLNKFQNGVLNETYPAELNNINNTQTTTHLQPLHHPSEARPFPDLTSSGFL
GAA850 FXN act: frataxin GAA850 promoter activation; HEK293 lucGAA850 FXN promoter luciferase reporter, 24 h; percent of 10 µM SAHA response; activation, % at 6 µM; hit rate 0.56% among 360,000; AID 540364;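 active = activation above the average of all compounds screened plus 3 SD, cutoff fixed separately per campaign, cut at about 7.5% in these data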;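 also: 0% = DMSO wells and 100% = 10 µM SAHA wells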
HSF1 inhib: HSF1 inhibition; activity change, negative = inhibition, % at 7.5 µM (by protocol); AID 2098; NIH3T3-HGL HSE-luciferase, MG132-induced, luminescence 8 h; hits give low values; hit rate 0.77% among 300,000;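 active = more than half of replicate wells show activity change below -50%, luminescence cut by over half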;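 also: luciferase reports HSF-1 transcriptional activity via heat shock element; 0% = median of DMSO wells and -100% = zero luminescence signal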
DAX1 inh: inhibits human nuclear receptor DAX1. HEK293 Gal4-DAX1 luciferase reporter, luminescence. inhibition, % at 6.75 µM. hit rate 0.99% among 340,000;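 active = inhibition above the mean over all tested compounds plus 3 SD, cut at about 4.2% in these data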;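 also: 0% = DAX1-transfected cells with DMSO and 100% = empty-vector control cells with DMSO; inhibition shows as a rise in luminescence from relieved DAX1 repression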
GAA30 FXN cntr: activates GAA30 frataxin promoter, counter-screen for GAA850 activators; shares compounds with GAA850 FXN act; HEK293 lucGAA30 FXN promoter luciferase, 24 h; DMSO = 0%, 5 µM ipriflavone = 100%; activation, % at 6 µM; hit rate 66% among 1,900;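 active = mean activation above the mean of solvent-only control wells plus 3 SD, cut at about 22% in these data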;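 also: counterscreen of GAA850 promoter hits where activity marks nonselective or luminescence artifacts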
GAA850 confirm: GAA850 FXN promoter activation confirmation. shares compounds with GAA850 FXN act. hit rate 86% among 1,900. HEK293 lucGAA850 FXN promoter luciferase reporter, 24 h; 100% = activation by SAHA. activation, % at 6 µM;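 active = mean activation above a set limit taken from the primary screen, cut at about 8% in these data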;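 also: 0% = DMSO wells and 100% = 10 µM SAHA wells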
* marks the source's active call; other numbers are inactive results; . = no result shown.

SMILES	HSF1 activator	AHR act	GAA850 FXN act	HSF1 inhib	DAX1 inh	GAA30 FXN cntr	GAA850 confirm
CC1CN(c2cc(=O)n(-c3ccccc3)c(=O)[nH]2)CC(C)O1 (stereo unspecified)	20	-2	8.1*	2	0	17	6
COc1ccc(C(C)(C)C)cc1NC(=O)c1cc(S(=O)(=O)N(C)C)ccc1N1CCCC1	5	2	15*	2	-2	-3	9.3*
Cc1ccc2nc(SCC(=O)NCc3ccco3)c(C#N)cc2c1	-2	5	8.3*	-9	3	80*	27*
Cc1ccc(Nc2c(-c3ccccc3)nc3cnccn23)cc1	-10	3	4	3	-1	.	.
CCOC(=O)c1c(CSC(=N)N)n(-c2ccccc2)c2cc(Br)c(OC(C)=O)cc12	25	0	10*	-2	4.3*	-7	33*
Brc1ccccc1OCCCn1cnc2ccccc21	61*	-4	8.7*	29	3	101*	36*
Cc1cc(OCC(=O)NCCCn2ccnc2)c2c(C)c(C)c(=O)oc2c1	-13	23	-1	-2	0	.	.
O=[N+]([O-])/C=C\c1ccc(N2CCCC2)c(F)c1	79*	.	8.6*	47	-1	19	31*
O=C(Nc1ccc(-c2nc3ccc(NC(=O)c4cccs4)cc3[nH]2)cc1)c1cccs1	2	-1	15*	5	-2	3	32*
CCCCCCCCNC1=CC(=O)CC(C)(C)C1	15	3	2	-1	0	.	.
Cc1ccc(-c2noc(C3CCCN(C(=O)c4ccccc4)C3)n2)o1 (stereo unspecified)	25	4	7.7*	21	0	107*	30*
COc1ccc(C(=O)c2sc(NC(C)C)nc2N)cc1OC	.	43	5	.	0	.	.
CC(=O)c1sc(Nc2cccc(C)c2)nc1C	49	3	7.8*	25	2	101*	31*
O=C(COc1ccccc1[N+](=O)[O-])Nc1ccc2c(c1)CCC2	.	0	2	.	2	.	.
Cc1ccc(/C(C#N)=C\c2ccc(N3CCOCC3)o2)cc1	76*	-1	22*	58	-1	120*	53*
Cc1ccc(C(=O)Nc2cnc3ccccn3c2=O)cc1	37	21	8.3*	21	1	100*	31*
Cc1ccsc1C(=O)N/N=C/c1ccc2c(c1)OCO2	52*	10	8.8*	13	0	104*	29*
O=C(COC(=O)/C=C/c1ccccc1[N+](=O)[O-])Nc1ccc2[nH]c(=O)[nH]c2c1	.	27	2	.	2	.	.
CC12CCC(=O)N1C(C(=O)Nc1nc(-c3ccccc3Cl)cs1)CS2 (stereo unspecified)	18	3	3	19	0	.	.
COc1ccc2c(c1)-c1c(sn(-c3ccc(OC)c(OC)c3)c1=S)C(C)(C)N2	6	15	-1	-2	0	.	.
CN(C)S(=O)(=O)c1ccc2c(c1)c(=O)c(C(=O)N1CCOCC1)cn2C	12	6	9.8*	-4	5.9*	21	13*
COc1ccc(Nc2nc(-c3cccs3)nc3ccccc23)cc1	-9	-3	0	0	0	.	.
O=C(COc1ccccc1)Nc1ccccc1C(=O)NCc1ccco1	30	3	8.4*	16	1	41*	16*
CC(C)(C)n1nnnc1C(c1cccs1)N(Cc1ccc(Cl)cc1)CC1CCCO1 (stereo unspecified)	-2	1	7.8*	16	-1	20	17*
COc1ccccc1C(=O)NCC(=O)N1CC=C(c2ccccc2)CC1	.	-4	-1	.	0	.	.
SMILES	HSF1 activator	AHR act	GAA850 FXN act	HSF1 inhib	DAX1 inh	GAA30 FXN cntr	GAA850 confirm
O=c1ccn(CCCBr)c(=O)[nH]1	-7	-1	-1	0	-1	.	.
CN1CCN(/N=C/c2nc(-c3ccccc3Cl)n3ccccc23)CC1	8	25	1	-2	0	.	.
COc1cccc(C(=O)c2sc(NC(C)C)nc2N)c1	-21	29	12*	-9	0	69*	89*
ONC(=Nc1cccc(C(F)(F)F)c1)c1cccnc1	-2	9	1	-3	1	.	.
Cc1cc(C)c(S(=O)(=O)CCC(C)C)c(=O)[nH]1	25	1	1	-1	1	.	.
CCOC(=O)Cc1csc(NC(=O)NC2(C(F)(F)F)Oc3ccc(Cl)cc3O2)n1 (stereo unspecified)	34	0	8.5*	20	1	44*	17*
Cc1c(C(=O)NC(=S)NCC(C)C)oc2ccccc12	34	6	2	14	0	.	.
CCOc1ccc(OCCn2c(=S)[nH]c3c(N)ncnc32)cc1	-5	14	3	-3	0	.	.
CC(c1ccon1)N(C)Cc1cn(C)nc1-c1cccc(Cl)c1 (stereo unspecified)	-2	13	4	-3	-1	.	.
N#Cc1ccccc1S(=O)(=O)N1CCN(CC(O)CN2CCOCC2)CC1 (stereo unspecified)	.	1	0	.	1	.	.
Cc1nc(SCC(=O)c2cccs2)c2oc3ccccc3c2n1	51*	72*	7.6*	33	3	101*	39*
Cc1ccc(NC(=O)NC(=S)NC(=O)c2ccccc2)cc1	54*	3	8.2*	23	-1	56*	24*
CC1=CC(c2ccccc2)n2nc(N3C(=O)c4ccccc4C3=O)nc2N1 (stereo unspecified)	3	1	0	-2	4	.	.
Fc1ccc(N2CCN(c3cnc4ccccc4n3)CC2)cc1	34	8	7.9*	34	0	106*	41*
COc1ccc(CCN(C)c2ccc(S(=O)(=O)N3CCCC3)cc2[N+](=O)[O-])cc1OC	20	1	9.9*	4	0	9	11*
CCC(C)C(=O)Nc1nnc(CCc2ccccc2)s1 (stereo unspecified)	16	-2	4	-3	-2	.	.
CCC(C)Sc1ccc(-c2nc3cnccn3c2NC2CCCCC2)cc1 (stereo unspecified)	-49	12	4	-34	1	.	.
COc1ccc2c(c1OC)C(=O)N(c1cccc(C(F)(F)F)c1)C2	40	-7	18*	18	2	99*	38*
CCOC(=O)c1ccc(NC(=O)CSc2nc(=O)n3cccc(C)c3n2)cc1	4	-3	-1	-3	0	.	.
Cc1ccc(OCC(=O)NNC(=O)CCc2ccccc2)c(Br)c1	45	2	0	6	0	.	.
